In PubChem BioAssay (NCI):
Compounds without any hit were thinned out: in the full panel of roughly 83,000, 20% have a hit.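 Single-dose data. Exposure time 48 hours. Values below 10 considered active.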 Unmarked numbers belong to inactive results. Active and inactive are the calls of the source.

Legend:
Test in all cases: NCI-60 one-dose screen, 48 h (100 = growth as untreated, 0 = no growth, -100 = all killed)
Details in all cases: 10 µM unless noted
HCT-15 colon = system: HCT-15 colon
HT29 colon = system: HT29 colon
SNB-75 CNS = system: SNB-75 CNS
SNB-19 CNS = system: SNB-19 CNS
U251 CNS = system: U251 CNS
PC-3 prostate = system: PC-3 prostate
SK-MEL-5 melanoma = system: SK-MEL-5 melanoma
UACC-62 melanoma = system: UACC-62 melanoma
LOX IMVI melanoma = system: LOX IMVI melanoma
SK-MEL-28 melanoma = system: SK-MEL-28 melanoma

Row | Structure (SMILES) | growth (HCT-15 colon) | growth (HT29 colon) | growth (SNB-75 CNS) | growth (SNB-19 CNS) | growth (U251 CNS) | growth (PC-3 prostate) [%] | growth (SK-MEL-5 melanoma) | growth (UACC-62 melanoma) | growth (LOX IMVI melanoma) | growth (SK-MEL-28 melanoma)
1 | CNC(=O)c1cc(-c2ccc(NC(=S)Nc3cccc(C(F)(F)F)c3)cc2)nc2cccnc12 | 98.2% | 99.7% | 91.2% | 94.7% | 95.3% | 96.1 | 96.2% | 89.9% | 95.3% | 99.9%
2 | CC(=O)Nc1cc(N2CCOCC2)c2nc(NC(=O)c3[nH]c(C)c(Cl)c3Cl)sc2c1 | 66.9% | 65.1% | 17.3% | 83.9% | 57.8% | 64.3 | 77.6% | 94.8% | 57% | 67.5%
3 | CN1CCN(CC#CCn2c3c(c4ccccc42)C[C@]2(C)[C@H]4CC=C5[C@@H]6CC(C)(C)CC[C@]6(C(=O)N6CCOCC6)CC[C@@]5(C)[C@]4(C)CC[C@H]2C3(C)C)CC1 | 28.4% | 12.3% | 88.9% | 83% | 43.4% | 56.7 | 95.7% | 103% | -46.1% (active) | 92.1%
4 | O=C(NCCNc1cc(-c2cn(-c3ccccc3)nc2-c2cccc(O)c2)ccn1)Nc1cc(C(F)(F)F)cc(C(F)(F)F)c1 | 100% | 95.7% | 75.4% | 97% | 86.8% | 80.7 | 96.8% | 94.1% | 88% | 96.9%
5 | O=C(CCCCCCNC(=O)C(O)(O)C(F)(F)F)Nc1ccc(Cl)cc1 | 39.1% | 5.13% (active) | 42.5% | 31.7% | 13.9% | 35.3 | -28% (active) | -18.8% (active) | 4.18% (active) | 27%
6 | NC(=O)c1ncn2c(=O)n(CCF)nnc12 | 80.4% | 57.4% | 50.6% | 96.1% | 93.7% | 71.6 | 92.5% | 49.6% | 26.1% | 87%
7 | Cc1[nH]c(C(=O)Nc2ccc(S(=O)(=O)N3CCCCC3)cc2OCCOCCOCCOCCOCCOCCOCCOCCOCCOc2cc(S(=O)(=O)N3CCCCC3)ccc2NC(=O)c2[nH]c(C)c3c2CCCCC3=O)c2c1C(=O)CCCC2 | 30.9% | 4.45% (active) | -2.1% (active) | 33.3% | 24.3% | 28.8 | 14.8% | -32.5% (active) | -75.1% (active) | 35.1%
8 | CN1CCC[C@]2(C)[C@H]3CC[C@@H]4[C@@H]5[C@H]6OC[C@@]5(CCC6(C)C)CC[C@@]4(C)[C@]3(C)CC[C@H]2C1(C)C | 24.4% | 21.6% | 89.1% | 84.8% | 27.5% | 74.2 | 93.8% | 98.4% | -74.5% (active) | 96.2%
9 | COc1cc2cc(Oc3ccc(NC(=O)Nc4ccc(F)c(C(F)(F)F)c4)cc3)c(C)nc2cc1OCCN(C)C | 29.2% | 66.5% | 98.8% | 99.8% | 100% | 92 | 90.9% | 106% | 54% | 81%
10 | COc1ccc(C2CC(c3cccc(OCCCCOc4cccc(C5=NOC(c6ccc(OC)cc6)C5)c4)c3)=NO2)cc1 (stereo not given) | 77.3% | 69.8% | 101% | 92% | 77.3% | 99.8 | 97.5% | 68.8% | 17.9% | 102%
11 | Cc1ccc(OCc2occc2C(=O)N2CCOCC2)cc1 | 100% | 108% | 81.8% | 99.8% | 103% | 107 | 100% | 97.9% | 108% | 110%
12 | Cc1[nH]c(C(=O)Nc2ccccc2OCc2cccc(C(=O)NC3CCNC3)c2)c(Cl)c1Cl (stereo not given) | 35.2% | -47.7% (active) | 73.6% | 9.65% (active) | -56.2% (active) | 59.1 | 97.6% | 75% | -85.1% (active) | -44.4% (active)
13 | O=C(CCCCCCN1CC(=O)N2[C@@H](c3cccs3)c3[nH]c4ccccc4c3C[C@H]2C1=O)NO | 96.1% | 78.9% | 73% | 78.1% | 76.5% | 86.2 | 74.8% | 5.39% (active) | 68.4% | 70.2%
14 | N#Cc1cnc2ccc(-c3cnc4n[nH]nc4c3)cc2c1N1CCc2cc(F)c(Cl)cc21 | 12.3% | 28.1% | -0.117% (active) | 16.4% | 21.1% | 20.4 | -45% (active) | 2.13% (active) | 10.1% | 13.4%
15 | Cc1ccc(C(=O)CSc2nnc(-c3ccc(-c4ccc(Cl)cc4)nc3C)o2)cc1 | 102% | 104% | 90.7% | 99.3% | 104% | 94.6 | 95% | 84.8% | 95.3% | 99.9%
16 | O=C(CCCCCC/C=C\c1csc(Br)n1)NO | 90.9% | 84.5% | 64.8% | 97% | 91.4% | 82 | 97.1% | 74.5% | 70.1% | 92.4%
17 | Cc1ccc2c(n1)C(=O)C(Cl)=C(Nc1ccccc1C(=O)OC(C)(C)C)C2=O | -66.2% (active) | 26.2% | 98.6% | 80.4% | 71.5% | 67.1 | 45.3% | 79% | -72.5% (active) | 34.6%
18 | CCN(CC)c1ccc(/C=N/NC(=O)c2ccc(S(N)(=O)=O)cc2)cc1 | 20.4% | 30.8% | 71.1% | 36.9% | 33.5% | 43.8 | -0.119% (active) | 15.7% | 0.095% (active) | 22.5%
19 | C#Cc1nc(/C=C/CCCCCCC(=O)NO)cs1 | 77% | 54.2% | -17.1% (active) | 86.1% | 63.2% | 72.8 | 63.2% | 45.8% | -84.2% (active) | 75.4%
20 | COc1cccc(N2CCN(C3=C(Cl)C(=O)c4ncccc4C3=O)CC2)c1 | 42.3% | 108% | 85.1% | 90.8% | 90.5% | 78.7 | 97.3% | 84.3% | 28.6% | 105%
21 | O=S(=O)(Oc1ccc(-c2cn3ccsc3n2)cc1)c1cccc(C(F)(F)F)c1 | 96.8% | 107% | 102% | 96.4% | 100% | 97.9 | 98.3% | 81.3% | 112% | 99.6%
22 | CCCc1[nH]c(-c2cc(N)ccc2Cl)c2c1C(=O)CCCC2 | 90.6% | 104% | 89.2% | 100% | 102% | 85.6 | 98.1% | 82.1% | 107% | 102%
23 | CC1CC(=O)C2=C(C1)Nc1ccc(Br)cc1CC2c1c[nH]c2ccc(Br)cc12 (stereo not given) | 27.1% | 11.1% | -7.47% (active) | 54.7% | 53.1% | 31.3 | 66.1% | 42.1% | 34.9% | 57.2%
24 | C#Cc1nc(/C=C/C(=O)NO)cs1 | 76.3% | 7.85% (active) | -94.4% (active) | 93.4% | -5.41% (active) | 70.5 | 63.3% | 57.9% | -90.7% (active) | 60.9%
25 | CNC(=O)c1cc(-n2ccc3cc(NC(=O)Nc4ccc(N5CCN(C)CC5)c(C(F)(F)F)c4)ccc32)ccn1 | 23.8% | 0.845% (active) | 56.3% | 83.1% | 46.6% | 60.8 | 79% | 98.7% | -72.8% (active) | -85.6% (active)
